Experimental data reported in PubChem BioAssay (NCATS).
Where “and” joins values, the source holds several entries; their conditions need not be identical. Equal entries are not always repeated. Inconclusive results are not listed. Calls of active or inactive are those of the source. Unless noted, calls come from the whole dose curve; as a rule, active = well fitted inhibition curve with a large enough effect; inconclusive = small, poorly fitted or top-dose-only effect; inactive = flat fitted curve, though single readings scatter.

Assays:
[1] = Drug repurposing screens with cells derived from glioblastoma tumor samples (AID 1345199); conditions: GBM patient neurospheres viability, ATP luminescence, 48 h; note: % is set by controls: 0 for no effect and ±100 for the full control effect; nearly all actives have a fitted effect of over 40% in size
Method in brief: (§1)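 Primary testing used CD133+ neurospheres from four GBM patients, seven concentrations, 48 h exposure and ATP-based viability; confirmation added three slower-growing patient lines.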

[2] = system: astro; assay: as above; conditions: viability, ATP luminescence, 48 h; series mostly up to 45.9 µM
Method in brief: as §1

[3] = molecular target: Nuclear receptor subfamily 1 group I member 2 (Rattus norvegicus) (UniProt Q9R1A7); assay: qHTS assay for small molecule activators of the rat pregnane X receptor (rPXR) signaling pathway (AID 651751; call rule not given here; note: 0% is about no effect); conditions: rPXR reporter cells, luciferase (One-Glo), 24 h
Chain of Nuclear receptor subfamily 1 group I member 2 (Rattus norvegicus) (Q9R1A7 whole entry, looked up): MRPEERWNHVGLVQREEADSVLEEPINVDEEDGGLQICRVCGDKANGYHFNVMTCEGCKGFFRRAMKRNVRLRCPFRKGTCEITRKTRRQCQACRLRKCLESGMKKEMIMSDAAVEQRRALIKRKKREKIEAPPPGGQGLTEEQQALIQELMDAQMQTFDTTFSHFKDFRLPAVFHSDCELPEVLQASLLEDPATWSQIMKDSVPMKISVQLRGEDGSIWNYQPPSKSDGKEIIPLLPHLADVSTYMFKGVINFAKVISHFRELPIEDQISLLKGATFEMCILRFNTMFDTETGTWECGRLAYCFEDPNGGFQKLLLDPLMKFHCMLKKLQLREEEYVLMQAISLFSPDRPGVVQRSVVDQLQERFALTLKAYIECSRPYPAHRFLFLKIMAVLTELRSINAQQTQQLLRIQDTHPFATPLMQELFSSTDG

[4] = qHTS assay for small molecule activators of the human pregnane X receptor (PXR) signaling pathway (AID 720659; call rule not given here; note: 0% is about no effect); conditions: DPX-2 HepG2 CYP3A4-luciferase, 24 h; series mostly up to 92.3 µM
[5] = at 45.9 µM (top of the series), tumour line B
[6] = at 45.9 µM (top of the series), tumour line D
[7] = at 46 µM (top of the series), tumour line A
[8] = at 46.1 µM (top of the series), tumour line C

OB(O)O
inactive: activity, negative = cell killing [1, 5] -12.9% | activity, negative = cell killing [1, 6] -13.8% | activity, negative = cell killing [1, 7] -26.5% | activity, negative = cell killing [1, 8] 5.29% | Potency [2] | max response [3] 1.69% and 5.36% | outcome [4]

C[C@H](CCC(=O)O)[C@H]1CC[C@H]2[C@@H]3CC[C@@H]4C[C@H](O)CC[C@]4(C)[C@H]3C[C@H](O)[C@]12C
inactive: activity, negative = cell killing [1, 5] -4.54% | activity, negative = cell killing [1, 6] 7.18% | activity, negative = cell killing [1, 7] -19.5% | activity, negative = cell killing [1, 8] -8.85% | Potency [2] | max response [3] -12.5%

COC(=O)c1ccccc1O
inactive: activity, negative = cell killing [1, 5] -5.99% | activity, negative = cell killing [1, 6] -6.33% | activity, negative = cell killing [1, 7] -21.5% | activity, negative = cell killing [1, 8] 12.1% | Potency [2] | max response [3] -2.2% and 1.51%

CC/C=C\C/C=C\C/C=C\CCCCCCCC(=O)O
inactive: activity, negative = cell killing [1, 5] 8.6% | activity, negative = cell killing [1, 6] -7.43% | activity, negative = cell killing [1, 7] -13.9% | activity, negative = cell killing [1, 8] 5.73% | Potency [2] | max response [3] -2.75% | outcome [4]

N=C(N)c1ccc(/C=C/c2ccc(C(=N)N)cc2O)cc1
inactive: activity, negative = cell killing [1, 5] -18.3% | activity, negative = cell killing [1, 6] -9.46% | activity, negative = cell killing [1, 8] -14.7% | Potency [2]

CO
inactive: activity, negative = cell killing [1, 5] -8.56% | activity, negative = cell killing [1, 6] -4.99% | activity, negative = cell killing [1, 7] -10.2% | activity, negative = cell killing [1, 8] -11.6% | Potency [2] | max response [3] 4.07% | outcome [4]

O=C(NNCNNC(=O)c1ccncc1)c1ccncc1
inactive: activity, negative = cell killing [1, 5] -12% | activity, negative = cell killing [1, 6] -9.77% | activity, negative = cell killing [1, 7] -25.1% | activity, negative = cell killing [1, 8] -23% | Potency [2]

C[C@H](CCC(=O)O)[C@H]1CC[C@H]2[C@@H]3[C@H](O)C[C@@H]4C[C@H](O)CC[C@]4(C)[C@H]3C[C@H](O)[C@]12C
inactive: activity, negative = cell killing [1, 5] -1.15% | activity, negative = cell killing [1, 6] 1.82% | activity, negative = cell killing [1, 7] -16.5% | activity, negative = cell killing [1, 8] -12.6% | Potency [2] | max response [3] -1% | outcome [4]

CCCCC
inactive: activity, negative = cell killing [1, 5] -6.65% | activity, negative = cell killing [1, 6] -7.88% | activity, negative = cell killing [1, 7] -21.1% | activity, negative = cell killing [1, 8] 22.7% | Potency [2] | max response [3] -1.73% | outcome [4]

c1ccc2ccccc2c1
inactive: activity, negative = cell killing [1, 5] -9.97% | activity, negative = cell killing [1, 6] 9.45% | activity, negative = cell killing [1, 7] -4.53% | activity, negative = cell killing [1, 8] -18.3% | Potency [2] | max response [3] -1.58% and 3.23%

CC(C)O
inactive: activity, negative = cell killing [1, 5] -6.9% | activity, negative = cell killing [1, 6] -24.5% | activity, negative = cell killing [1, 7] -15.4% | activity, negative = cell killing [1, 8] -14.2% | Potency [2] | max response [3] -7.02% | outcome [4]

Cc1ncc[nH]1
inactive: activity, negative = cell killing [1, 5] -1% | activity, negative = cell killing [1, 6] -14.2% | activity, negative = cell killing [1, 7] -4.28% | activity, negative = cell killing [1, 8] -3.58% | Potency [2] | max response [3] 1.58% | outcome [4]

C[Si](C)(C)O[Si](C)(C)C
inactive: activity, negative = cell killing [1, 5] -9.61% | activity, negative = cell killing [1, 6] -4.16% | activity, negative = cell killing [1, 7] -2.42% | activity, negative = cell killing [1, 8] -22.1% | Potency [2] | max response [3] -0.472% | outcome [4]

OCC(O)CO
inactive: activity, negative = cell killing [1, 5] -10.1% | activity, negative = cell killing [1, 6] -10.7% | activity, negative = cell killing [1, 7] -18.9% | activity, negative = cell killing [1, 8] 6.43% | Potency [2] | max response [3] -2.39% and -3.75% | outcome [4]

CN(CCO)CC(O)Cn1cnc2c1c(=O)n(C)c(=O)n2C (centres undefined) (tested in a mixture with another compound)
inactive: activity, negative = cell killing [1, 5] -0.373% | activity, negative = cell killing [1, 6] -10.7% | activity, negative = cell killing [1, 7] -23.5% | activity, negative = cell killing [1, 8] -30% | Potency [2] | max response [3] -1.56% | outcome [4]

Cc1ccc(S(=O)(=O)NCl)cc1
inactive: activity, negative = cell killing [1, 5] -6.22% | activity, negative = cell killing [1, 6] 7.3% | activity, negative = cell killing [1, 7] -22.9% | activity, negative = cell killing [1, 8] -11.3% | Potency [2] | max response [3] -0.198% | outcome [4]

NC(N)=O
inactive: activity, negative = cell killing [1, 5] -9.26% | activity, negative = cell killing [1, 6] -11.1% | activity, negative = cell killing [1, 7] -23.3% | activity, negative = cell killing [1, 8] 7.05% | Potency [2] | max response [3] 3.1% | outcome [4]

C=C(C)C1CC=C(C)CC1 (centres undefined)
inactive: activity, negative = cell killing [1, 5] -13.3% | activity, negative = cell killing [1, 6] -4.33% | activity, negative = cell killing [1, 7] -25% | activity, negative = cell killing [1, 8] -2.45% | Potency [2] | max response [3] 7.4% and -2.46%

OCc1ccccc1
inactive: activity, negative = cell killing [1, 5] -6.55% | activity, negative = cell killing [1, 6] 18% | activity, negative = cell killing [1, 7] -25.4% | activity, negative = cell killing [1, 8] 15.3% | Potency [2] | max response [3] 22.6% | outcome [4]
